PubChem BioAssay AID1159580 (chemical genetic matrix, 2015)
Out of some 5,500 compounds screened, about 2,000 (36%) were called active. About 18% were inconclusive and are not listed. Rule as the data show it: active = normalized growth mostly below about 0.91 (no sharp cut-off); inconclusive = no clear call, values can overlap the other calls; inactive = mostly above about 0.92. The list shows a part of the results.

Assay: chemical genetic growth profiling, strain panel (AID 1159580);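 also: tested at 20 µM; growth read once vehicle control cultures reached saturation at 30 °C; 1 = growth at the plate median or of vehicle wells; lower values mean less growth of the strain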
Details: growth OD

Measured: normalized growth

Cc1cc(-c2ccccc2)nnc1NCCN1CCOCC1
inactive: S. cerevisiae deletion strains, locus YJR075W, strain HOC1, active compounds read low 0.997 | S. cerevisiae deletion strains, locus YKL009W, strain mrt4, active compounds read low 1.08 | S. cerevisiae deletion strains, locus YKL068W, active compounds read low 0.969 | S. cerevisiae deletion strains, locus YKL085W, strain MDH1 (second series), active compounds read low 1 | S. cerevisiae deletion strains, locus YKL085W, strain MDH1, active compounds read low 1 | S. cerevisiae deletion strains, locus YKL160W, strain elf1, active compounds read low 0.966 | S. cerevisiae deletion strains, locus YKL190W, strain CNB1, active compounds read low 1 | S. cerevisiae deletion strains, locus YKR001C, strain vps1, active compounds read low 0.98 | S. cerevisiae deletion strains, locus YKR026C, strain gcn3, active compounds read low 0.995 | S. cerevisiae deletion strains, locus YKR091W, strain srl3, active compounds read low 0.995 | S. cerevisiae deletion strains, locus YLL001W, strain dnm1, active compounds read low 0.976 | S. cerevisiae deletion strains, locus YLL026W, active compounds read low 0.992 | S. cerevisiae deletion strains, locus YLL041C, strain sdh2, active compounds read low 0.988 | S. cerevisiae deletion strains, locus YLR027C, strain aat2, active compounds read low 0.989 | S. cerevisiae deletion strains, locus YLR039C, strain RIC1, active compounds read low 0.999 | S. cerevisiae deletion strains, locus YLR058C, strain SHM2, active compounds read low 1.01 | S. cerevisiae deletion strains, locus YLR102C, strain apc9, active compounds read low 0.968 | S. cerevisiae deletion strains, locus YLR113W, strain HOG1, active compounds read low 0.964 | S. cerevisiae deletion strains, locus YLR221C, strain rsa3, active compounds read low 0.989 | S. cerevisiae deletion strains, locus YLR258W, strain gsy2, active compounds read low 0.995 | S. cerevisiae deletion strains, locus YLR262C, strain YPT6 (second series), active compounds read low 0.98 | S. cerevisiae deletion strains, locus YLR262C, strain YPT6, active compounds read low 1.04 | S. cerevisiae deletion strains, locus YLR268W, strain sec22, active compounds read low 0.946 | S. cerevisiae deletion strains, locus YLR320W, strain mms22, active compounds read low 0.984 | S. cerevisiae deletion strains, locus YLR330W, strain CHS5, active compounds read low 0.999 | S. cerevisiae deletion strains, locus YLR342W, strain FKS1 (second series), active compounds read low 1.07 | S. cerevisiae deletion strains, locus YLR342W, strain FKS1, active compounds read low 0.983 | S. cerevisiae deletion strains, locus YLR357W, strain rsc2, active compounds read low 0.975 | S. cerevisiae deletion strains, locus YLR370C, strain arc18, active compounds read low 0.986 | S. cerevisiae deletion strains, locus YLR371W, strain rom2, active compounds read low 0.967 | S. cerevisiae deletion strains, locus YLR384C, strain iki3, active compounds read low 0.976 | S. cerevisiae deletion strains, locus YLR418C, strain cdc73, active compounds read low 0.998 | S. cerevisiae deletion strains, locus YML016C, strain PPZ1, active compounds read low 1.02 | S. cerevisiae deletion strains, locus YML032C, strain rad52, active compounds read low 0.974 | S. cerevisiae deletion strains, locus YML120C, strain ndi1, active compounds read low 0.972 | S. cerevisiae deletion strains, locus YML124C, strain tub3, active compounds read low 0.978 | S. cerevisiae deletion strains, locus YMR058W, strain fet3, active compounds read low 0.988 | S. cerevisiae deletion strains, locus YMR078C, strain ctf18, active compounds read low 0.978 | S. cerevisiae deletion strains, locus YMR125W, strain sto1, active compounds read low 0.972 | S. cerevisiae deletion strains, locus YMR129W, active compounds read low 0.989 | S. cerevisiae deletion strains, locus YMR205C, strain PFK2, active compounds read low 0.965 | S. cerevisiae deletion strains, locus YMR223W, strain ubp8, active compounds read low 1.02 | S. cerevisiae deletion strains, locus YMR231W, strain pep5, active compounds read low 0.998 | S. cerevisiae deletion strains, locus YMR263W, strain SAP30, active compounds read low 0.997 | S. cerevisiae deletion strains, locus YMR307W, strain GAS1, active compounds read low 1.04 | S. cerevisiae deletion strains, locus YNL067W, strain RPL9B, active compounds read low 0.985 | S. cerevisiae deletion strains, locus YNL071W, strain lat1, active compounds read low 0.987 | S. cerevisiae deletion strains, locus YNL128W, strain TEP1, active compounds read low 0.995 | S. cerevisiae deletion strains, locus YNL153C, strain GIM3, active compounds read low 1.01 | S. cerevisiae deletion strains, locus YNL183C, strain NPR1, active compounds read low 0.931 | S. cerevisiae deletion strains, locus YNL209W, strain ssb2, active compounds read low 0.991 | S. cerevisiae deletion strains, locus YNL233W, strain BNI4, active compounds read low 1.01 | S. cerevisiae deletion strains, locus YNL248C, strain rpa49, active compounds read low 0.985 | S. cerevisiae deletion strains, locus YNL250W, strain rad50, active compounds read low 0.98 | S. cerevisiae deletion strains, locus YNL271C, strain bni1, active compounds read low 0.968 | S. cerevisiae deletion strains, locus YNL298W, strain CLA4, active compounds read low 0.977 | S. cerevisiae deletion strains, locus YNL307C, strain MCK1, active compounds read low 0.993 | S. cerevisiae deletion strains, locus YNL322C, strain KRE1 (second series), active compounds read low 0.981 | S. cerevisiae deletion strains, locus YNL322C, strain KRE1, active compounds read low 0.994 | S. cerevisiae deletion strains, locus YNR049C, strain mso1, active compounds read low 0.982 | S. cerevisiae deletion strains, locus YNR052C, strain pop2, active compounds read low 0.973 | S. cerevisiae deletion strains, locus YOL006C, strain TOP1, active compounds read low 0.959 | S. cerevisiae deletion strains, locus YOL012C, strain htz1 0.852 | S. cerevisiae deletion strains, locus YOL147C, strain pex11, active compounds read low 0.977 | S. cerevisiae deletion strains, locus YOR001W, strain rrp6, active compounds read low 0.986 | S. cerevisiae deletion strains, locus YOR061W, strain CKA2, active compounds read low 1.01 | S. cerevisiae deletion strains, locus YOR069W, strain VPS5, active compounds read low 1.01 | S. cerevisiae deletion strains, locus YOR070C, strain gyp1, active compounds read low 0.993 | S. cerevisiae deletion strains, locus YOR080W, strain dia2, active compounds read low 0.987 | S. cerevisiae deletion strains, locus YOR083W, strain WHI5, active compounds read low 0.968 | S. cerevisiae deletion strains, locus YOR106W, strain vam3, active compounds read low 0.961 | S. cerevisiae deletion strains, locus YOR136W, strain idh2, active compounds read low 0.978 | S. cerevisiae deletion strains, locus YOR144C, strain elg1, active compounds read low 0.967 | S. cerevisiae deletion strains, locus YOR184W, strain ser1, active compounds read low 0.982 | S. cerevisiae deletion strains, locus YOR231W, strain MKK1, active compounds read low 0.971 | S. cerevisiae deletion strains, locus YOR265W, strain rbl2, active compounds read low 0.995 | S. cerevisiae deletion strains, locus YOR270C, strain vph1, active compounds read low 0.965 | S. cerevisiae deletion strains, locus YOR290C, strain snf2, active compounds read low 0.991 | S. cerevisiae deletion strains, locus YOR316C, strain cot1, active compounds read low 0.953 | S. cerevisiae deletion strains, locus YPL051W, strain arl3, active compounds read low 0.985 | S. cerevisiae deletion strains, locus YPL055C, strain LGE1, active compounds read low 1 | S. cerevisiae deletion strains, locus YPL078C, strain atp4, active compounds read low 0.989 | S. cerevisiae deletion strains, locus YPL106C, strain sse1, active compounds read low 0.959 | S. cerevisiae deletion strains, locus YPL240C, strain hsp82, active compounds read low 1 | S. cerevisiae deletion strains, locus YPL241C, strain CIN2, active compounds read low 1.01 | S. cerevisiae deletion strains, locus YPL256C, strain CLN2, active compounds read low 0.945 | S. cerevisiae deletion strains, locus YPR119W, strain clb2, active compounds read low 0.98 | S. cerevisiae deletion strains, locus YPR141C, strain kar3, active compounds read low 0.971 | S. cerevisiae deletion strains, locus YPR163C, strain tif3, active compounds read low 0.982 | S. cerevisiae deletion strains, locus YPR167C, strain met16, active compounds read low 0.97 | S. cerevisiae deletion strains, strain wtn01, active compounds read low 0.982 | S. cerevisiae strains, strain wild type, active compounds read low 1.01
